{
  "source": "paper PMC12350791",
  "data": [
    {"target": "ACTR2 (UniProt P61160)", "assay": "cross-linking mass spectrometry", "conditions": "DSBSO, in cells or nuclear extract, not told apart", "values": [
      {"substance": "ARPC4, P59998", "cross-linked residues": "K44 - K322"},
      {"substance": "ACTR3, P61158", "cross-linked residues": "K348 - K46"},
      {"substance": "ARPC3, O15145", "cross-linked residues": "K61 - K46"},
      {"substance": "ARPC1B, O15143", "cross-linked residues": "K49 - K219"}
    ]},
    {"target": "CHTOP (UniProt Q9Y3Y2)", "sequence (Q9Y3Y2 whole entry)": "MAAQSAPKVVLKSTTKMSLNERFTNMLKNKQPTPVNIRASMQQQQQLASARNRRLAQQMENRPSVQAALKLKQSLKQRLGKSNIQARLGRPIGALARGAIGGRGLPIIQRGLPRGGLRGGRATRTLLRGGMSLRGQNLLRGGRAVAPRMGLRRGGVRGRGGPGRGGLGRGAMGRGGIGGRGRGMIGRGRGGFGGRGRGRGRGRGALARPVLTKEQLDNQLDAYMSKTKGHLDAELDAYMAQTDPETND", "assay": "cross-linking mass spectrometry", "conditions": "DSBSO, in cells or nuclear extract, not told apart", "values": [
      {"substance": "ERH, P84090", "cross-linked residues": "K90 - K30"},
      {"substance": "DDX39A, O00148", "cross-linked residues": "K187 - K226"},
      {"substance": "DDX39B, Q13838", "cross-linked residues": "K188 - K226"}
    ]}
  ]
}
